The subject of this assay is VDR:RXRa (NR concentration 270 nM, RXRa partner concentration 90 nM). The assay is described as follows: PBM binding z-score (relative to random genomic background probes); higher = stronger binding; sequences stand for … in GC…GCGATTGACAGCGTAGAATGAAGG
On the procedure:
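Protein-binding microarray (Agilent 4x180K custom design, double-stranded 60-nt probes: 5' GC cap, 34-nt variable region, 24-nt constant primer region; full probe sequence given). Purified or IVT nuclear receptor:RXRα heterodimers (3:1 NR:RXRα, mostly 270:90 nM) or homodimers were incubated for 1 h in PBS with 2% milk and no ligand, then detected with Alexa488 antibodies. Fluorescence from o1-orientation probes (~5 replicates averaged) was converted to z-scores against 500 random hg19 background probes. Variable regions are seed direct-repeat (DR0–DR5) sites, all their single-nucleotide variants and half-site ablations.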
In the case of ATATGTAGGTTAGTGTCATTCAGAAAGTAGGGAA, the PBM binding z-score was 1.04. The same measure for CCTTGCGGGTCACTGACAGGTTATAGCATTTGGA: 3.13; for TCGAGTAGGTTACGGGGGCACTCAGGGATGAAGA: 3.33; for TAGCCAAGGTCAGATCGGGCCAGTATACGCTATA: 3.07.

Sequence CGTCAAAGTTCATGGTAACGTAACAGAAAGCAGC gave a PBM binding z-score of 4.33. With TCGAGTAGGTTACGAGGGCATTCAGGGATGAAGA the figure was 2.32; with CGTCCGAGGTCAATGCTAGGTCAGTGAAAGCATT, 5.63; with TGAATGAGGTTTAAGATCAGGGAACGTGGCGTCG, -0.255. Sequence GCTTCCGGGTCAAAGGTTATAGCATGAATAGAAT registered a PBM binding z-score of 5.69.

ATCGAAAGGTCGTGAGGTGTGTATACAGAAAGGC registered a PBM binding z-score of 4.55. ATATGTAGGTTAGGGTCATCCAGAAAGTAGGGAA gave a PBM binding z-score of 4.46. With TAGCCTCGGTCATTCAGGGGCCAGTATAGAAAGC the figure was 0.169; with CCGAGTAGGTTACGAGGGGGTATTCAGTGCGAAT, 2.95. The same measure for CGTCCAAGGTCAGTGAGGTCAGTGAATGCCGAGT: 7.42; for AGTCAAAGGTCACTAGGTAACGTAAGATTCAGCT: 5.23. With CAAAGTAGGTCACCGGAAGGTCAAAGTCCGCATG the figure was 6.18. Regarding TCGAGTAGGCTACGGGGGCATTCAGGGATGAAGA, the PBM binding z-score came out at 2.2. In the case of ATATGTAGGTTAAGGTCATTCAGAAAGTAGGGAA, the PBM binding z-score stood at 4.69.

Regarding AGTCAAAGGTCAGGACGAGGTAACGTAAAGCACG, the PBM binding z-score stood at 4.83. Consider CGACCTAGGTCAAAGGACAGTGAAAGGCGACGTA, for which the PBM binding z-score came out at 2.05. Sequence CCGAGTAGGTTACGAGGGGGCATTCAATGCGAAT gave a PBM binding z-score of 4.88. Sequence AGTGAAAGTTCAGGACGAGGTAACGTAAAGCACG returned a PBM binding z-score of 2.81.

With ATATGTAGGTTAGCGGGGGTCATTCAGACTAGGC, the PBM binding z-score was determined as 6.4. The sequence CTTAGTTGGTCAGGAGGTCACACACCGGATATGA came in with a PBM binding z-score of 3.78.

For the sequence CAATCTAGGTCACAGAGGTCAAAGTCCGTGCGTA, the PBM binding z-score is 8.07. CGTCCAAGGTCAATGCAAGGTCAGTGAAAGCATT displayed a PBM binding z-score of 6.14. With CGTCCAAGGTCAGCAGGTCACTGAAAGCGACGTG the figure was 4.5; with CTATGTAGGTTAAGGGGTTCATTCAGTTTGAAAG, 7.62. Turning to CTATGTAGGTTTAGGGGGTCATTCAGTTTGAAAG, the PBM binding z-score was determined as 6.29. With CGCACTAGGTCACCAGGACAGTGAAGAGGTTGGA the figure was 1.87; with CCGAGTAGGATACGAGGGGGCATTCAGTGCGAAT, 3.32. For ACTCGGGGGACAAAGGTCAGAGCTACGCCAGTGA, the PBM binding z-score is 4.66.

CAAACTAGGTCAAAGGTCAAAGCCGAGCCAACCA displayed a PBM binding z-score of 6.79. With GATACAGGGTCAGCTAGAGGTCAGAGTATGGAAA the figure was 6.14; with CCGAGTAGGTTACGAGGGGGGATTCAGTGCGAAT, 3.17; with CCTGCTAGGTCAATGGTCAGCTCAAGCAGCTCGC, 0.923. The same measure for AATACAGGGACATCGTAGGCCAGAGTACGCACAG: -0.0914; for ATCGGAAGGTCGAGGTGAGTATAGAGAAAGGGAA: 1.31. The same measure for GCTTACGGGTCAAAGGTTATGGCATGAATAGAAT: 5.58. Sequence CCTTACGGGTCTCTCCAGGTTATAGCATCGGAGT had a PBM binding z-score of 0.117.

Values taken from the supplement of paper PMC6555819.
